# Measurements reported in PubChem BioAssay AID1159580 (chemical genetic matrix, 2015).
# The whole screen tested about 5,500 compounds, of which about 2,000 (36%) were called active. Inconclusive results (about 18%) are left out. The list shows a part of the results. Unmarked numbers belong to inactive results. Cut-off read from the data, not from the text of the source: active = normalized growth mostly below about 0.91 (no sharp cut-off); inconclusive = no clear call, values can overlap the other calls; inactive = mostly above about 0.92.
# Experiment: chemical genetic growth profiling, strain panel (AID 1159580);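 note: tested at 20 µM; growth read once vehicle control cultures reached saturation at 30 °C; 1 = growth at the plate median or of vehicle wells; lower values mean less growth of the strain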
# Conditions: S. cerevisiae deletion strains, growth OD
# [1] = locus YDL101C, strain DUN1, active compounds read low
# [2] = locus YHR030C, strain SLT2, active compounds read low
compound,measurement,setting,value
FC(F)(F)c1ccc(Cl)c(NC(=S)NN=C2CCCCCC2)c1,normalized growth,"locus YAL013W, strain DEP1, active compounds read low",0.989
same,normalized growth,"locus YBR229C, strain ROT2, active compounds read low",0.977
same,normalized growth,"locus YCL061C, strain MRC1, active compounds read low",1.01
same,normalized growth,[1],1.07
same,normalized growth,"locus YDR150W, strain NUM1, active compounds read low",1.04
same,normalized growth,"locus YEL061C, strain CIN8, active compounds read low",0.89 (active)
same,normalized growth,"locus YGR078C, strain PAC10, active compounds read low",0.996
same,normalized growth,"locus YGR229C, strain SMI1, active compounds read low",0.948
same,normalized growth,[2],0.924
same,normalized growth,"locus YHR087W, strain rtc3, active compounds read low",0.956
same,normalized growth,"locus YJR043C, strain POL32, active compounds read low",1.03
same,normalized growth,"locus YJR075W, strain HOC1, active compounds read low",1.02
same,normalized growth,"locus YKL190W, strain CNB1, active compounds read low",0.891 (active)
same,normalized growth,"locus YLR039C, strain RIC1, active compounds read low",0.783 (active)
same,normalized growth,"locus YLR058C, strain SHM2 (second series), active compounds read low",0.99
same,normalized growth,"locus YLR085C, strain ARP6, active compounds read low",0.741 (active)
same,normalized growth,"locus YLR262C, strain YPT6, active compounds read low",0.883
same,normalized growth,"locus YML094W, strain GIM5, active compounds read low",0.912
same,normalized growth,"locus YMR219W, strain ESC1, active compounds read low",0.984
same,normalized growth,"locus YMR263W, strain SAP30, active compounds read low",0.996
same,normalized growth,"locus YNL153C, strain GIM3, active compounds read low",1.02
same,normalized growth,"locus YNL298W, strain CLA4 (second series), active compounds read low",0.813 (active)
same,normalized growth,"locus YNL322C, strain KRE1, active compounds read low",0.989
same,normalized growth,"locus YNR030W, strain Alg12, active compounds read low",0.895
same,normalized growth,"locus YOL006C, strain TOP1, active compounds read low",0.61 (active)
same,normalized growth,"locus YPL055C, strain LGE1, active compounds read low",0.949
same,normalized growth,"locus YPL241C, strain CIN2, active compounds read low",0.969
same,normalized growth,"locus YPR135W, strain CTF4, active compounds read low",1
FC(F)(F)c1cccc(NC(=S)NN=C2CCCCCC2)c1,normalized growth,"locus YAR019C, strain CDC15, active compounds read low",0.978
same,normalized growth,"locus YBL105C, strain PKC1, active compounds read low",0.983
same,normalized growth,"locus YBR135W, strain CKS1, active compounds read low",0.994
same,normalized growth,"locus YBR136W, strain MEC1, active compounds read low",0.987
same,normalized growth,"locus YBR160W, strain CDC28, active compounds read low",0.991
same,normalized growth,"locus YDL017W, strain CDC7, active compounds read low",0.983
same,normalized growth,"locus YDL028C, strain MPS1, active compounds read low",0.997
same,normalized growth,[1],0.984
same,normalized growth,"locus YDL108W, strain KIN28, active compounds read low",1
same,normalized growth,"locus YDL132W, strain cdc53, active compounds read low",0.989
same,normalized growth,"locus YDL214C, strain PRR2, active compounds read low",0.909
same,normalized growth,"locus YDR052C, strain DBF4, active compounds read low",0.982
same,normalized growth,"locus YDR054C, strain cdc34, active compounds read low",0.966
same,normalized growth,"locus YDR226W, strain ADK1, active compounds read low",0.978
same,normalized growth,"locus YDR477W, strain SNF1, active compounds read low",0.91
same,normalized growth,"locus YER123W, strain YCK3, active compounds read low",0.831
same,normalized growth,"locus YER133W, strain GLC7, active compounds read low",0.892
same,normalized growth,"locus YFL009W, strain cdc4, active compounds read low",0.986
same,normalized growth,"locus YFL029C, strain CAK1, active compounds read low",0.983
same,normalized growth,"locus YFR003C, strain YPI1, active compounds read low",0.989
same,normalized growth,"locus YFR019W, strain FAB1, active compounds read low",0.946
same,normalized growth,"locus YFR028C, strain CDC14, active compounds read low",0.992
same,normalized growth,"locus YGR040W, strain KSS1, active compounds read low",0.914
same,normalized growth,"locus YGR052W, strain FMP48, active compounds read low",0.924
same,normalized growth,"locus YGR092W, strain DBF2, active compounds read low",0.823
same,normalized growth,[2],0.846 (active)
same,normalized growth,"locus YHR079C, strain IRE1, active compounds read low",0.81
same,normalized growth,"locus YHR082C, strain KSP1, active compounds read low",0.997
same,normalized growth,"locus YHR205W, strain SCH9, active compounds read low",0.914
same,normalized growth,"locus YIL147C, strain SLN1, active compounds read low",0.987
same,normalized growth,"locus YJL095W, strain BCK1, active compounds read low",0.887
same,normalized growth,"locus YJL128C, strain PBS2, active compounds read low",0.98
same,normalized growth,"locus YJL157C, strain FAR1, active compounds read low",0.869
same,normalized growth,"locus YJR016C, strain ILV3, active compounds read low",0.993
same,normalized growth,"locus YJR066W, strain TOR1 (second series), active compounds read low",0.827
same,normalized growth,"locus YJR066W, strain TOR1, active compounds read low",0.907
same,normalized growth,"locus YKL048C, strain ELM1, active compounds read low",0.949
same,normalized growth,"locus YKL067W, strain YNK1, active compounds read low",0.92
same,normalized growth,"locus YKL101W, strain HSL1, active compounds read low",0.928
same,normalized growth,"locus YKL193C, strain SDS22, active compounds read low",0.986
same,normalized growth,"locus YKL203C, strain TOR2, active compounds read low",0.936
same,normalized growth,"locus YLR113W, strain HOG1, active compounds read low",0.811 (active)
same,normalized growth,"locus YLR133W, strain CKI1, active compounds read low",0.921
same,normalized growth,"locus YLR403W, strain SFP1, active compounds read low",0.882
same,normalized growth,"locus YML070W, strain DAK1, active compounds read low",0.897
same,normalized growth,"locus YMR001C, strain CDC5, active compounds read low",0.979
same,normalized growth,"locus YMR205C, strain PFK2 (second series), active compounds read low",0.936
same,normalized growth,"locus YMR277W, strain FCP1, active compounds read low",0.988
same,normalized growth,"locus YNL006W, strain LST8, active compounds read low",0.986
same,normalized growth,"locus YNL020C, strain ARK1, active compounds read low",0.902
same,normalized growth,"locus YNL161W, strain CBK1, active compounds read low",0.987
same,normalized growth,"locus YNL183C, strain NPR1, active compounds read low",0.949
same,normalized growth,"locus YNL207W, strain RIO2, active compounds read low",0.98
same,normalized growth,"locus YNL222W, strain SSU72, active compounds read low",1
same,normalized growth,"locus YNL307C, strain MCK1 (second series), active compounds read low",0.798
same,normalized growth,"locus YOL078W, strain AVO1, active compounds read low",0.994
same,normalized growth,"locus YOL136C, strain PFK27, active compounds read low",0.896
same,normalized growth,"locus YOR061W, strain CKA2, active compounds read low",0.862
same,normalized growth,"locus YOR119C, strain RIO1, active compounds read low",0.973
same,normalized growth,"locus YOR231W, strain MKK1, active compounds read low",0.828
same,normalized growth,"locus YOR329C, strain SCD5, active compounds read low",0.988
same,normalized growth,"locus YPL031C, strain PHO85, active compounds read low",0.884
same,normalized growth,"locus YPL153C, strain RAD53, active compounds read low",0.872
same,normalized growth,"locus YPL204W, strain HRR25, active compounds read low",0.838
same,normalized growth,"locus YPL209C, strain IPL1, active compounds read low",0.988
same,normalized growth,"locus YPL256C, strain CLN2, active compounds read low",0.84 (active)
same,normalized growth,"locus YPR025C, strain CCL1, active compounds read low",0.995
same,normalized growth,"locus YPR106W, strain ISR1, active compounds read low",0.994
same,normalized growth,"locus YPR111W, strain DBF20, active compounds read low",0.984
same,normalized growth,"strain NNK1, active compounds read low",1
same,normalized growth,"strain TSCII, active compounds read low",0.982
